Screening results (PubChem)
hcDAF-12 act – H. contortus DAF-12 activation, primary screen. 370,000 compounds, 1.4% hits. HEK293 hcDAF-12 lit1-tk-luc reporter, luminescence; 0% DMSO, 100% Δ7-dafachronic acid. activation, % at 6.8 µM;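 active means activation above the mean of all tested compounds plus 3 SD, cut at about 5.5% in these data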;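 further: 100% = response to 3 µM Δ7-dafachronic acid high control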
DAX1 inh-1 – inhibitors of DAX1 repression of SF-1 activated StAR promoter | inhibition, % at 6.8 µM | 370,000 compounds, 1.1% hits | AID 652010 | HEK293T StAR-luciferase reporter, SF-1/DAX-1 repression relief;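 active means inhibition above the mean over all tested compounds plus 3 SD, cut at about 3.6% in these data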;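 further: 0% = DAX-1 cells with DMSO and 100% = cells lacking DAX-1 with DMSO; higher inhibition means more luminescence from relief of DAX-1 repression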
ssDAF-12 act – activators of S. stercoralis DAF-12 nuclear receptor. HEK293 ssDAF-12/GRIP1 lit1-tk-luc reporter, luminescence; % of 3 µM dafachronic acid response. activation, % at 6.8 µM. 370,000 compounds, 1% hits. AID 652126;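 active means activation above the mean over all tested compounds plus 3 SD, cut at about 0.9% in these data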;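 further: 0% = DMSO-only wells and 100% = 3 µM delta7-dafachronic acid wells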
hgDAF12 agonist – hgDAF-12 agonism, primary luciferase screen; HEK293 GAL4-hgDAF12 UAS-luciferase reporter, agonist luminescence; normalized to butyrate control; activation, % at 6.8 µM; AID 687014; 370,000 compounds, 1.8% hits;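 active means activation above a cutoff set at the mean of all screened compounds plus 3 SD, cut at about 10% in these data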;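 further: 0% = DMSO wells and 100% = sodium butyrate wells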
DAX1 inh-2 – inhibits human nuclear receptor DAX1; P51843; HEK293 Gal4-DAX1 luciferase reporter, luminescence; inhibition, % at 6.75 µM; 340,000 compounds, 0.99% hits; AID 504766;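 active means inhibition above the mean over all tested compounds plus 3 SD, cut at about 4.2% in these data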;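 further: 0% = DAX1-transfected cells with DMSO and 100% = empty-vector control cells with DMSO; inhibition shows as a rise in luminescence from relieved DAX1 repression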
Target sequence (P51843 207-470 limits assumed): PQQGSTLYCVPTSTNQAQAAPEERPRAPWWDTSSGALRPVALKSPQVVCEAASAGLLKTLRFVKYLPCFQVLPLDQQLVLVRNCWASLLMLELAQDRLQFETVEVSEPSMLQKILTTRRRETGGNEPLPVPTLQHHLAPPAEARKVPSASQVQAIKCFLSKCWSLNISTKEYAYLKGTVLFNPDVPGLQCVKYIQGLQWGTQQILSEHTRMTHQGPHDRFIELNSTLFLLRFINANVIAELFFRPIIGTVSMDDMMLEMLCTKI
DAX1 conf – NR0B1 (human) inhibition, confirmation. HEK293T StAR-promoter luciferase reporter, SF-1/DAX-1 repression. inhibition, % at 6.8 µM. AID 652134. shares compounds with DAX1 inh-1. 2,400 compounds, 87% hits;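 active means inhibition above the average of every tested compound plus 3 SD, cut at about 3.8% in these data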;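 further: 0% = DAX-1 cells with DMSO and 100% = no DAX-1 control cells with DMSO; active compounds raise luminescence by relieving repression of the StAR reporter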
Target sequence (P51843 whole entry, looked up): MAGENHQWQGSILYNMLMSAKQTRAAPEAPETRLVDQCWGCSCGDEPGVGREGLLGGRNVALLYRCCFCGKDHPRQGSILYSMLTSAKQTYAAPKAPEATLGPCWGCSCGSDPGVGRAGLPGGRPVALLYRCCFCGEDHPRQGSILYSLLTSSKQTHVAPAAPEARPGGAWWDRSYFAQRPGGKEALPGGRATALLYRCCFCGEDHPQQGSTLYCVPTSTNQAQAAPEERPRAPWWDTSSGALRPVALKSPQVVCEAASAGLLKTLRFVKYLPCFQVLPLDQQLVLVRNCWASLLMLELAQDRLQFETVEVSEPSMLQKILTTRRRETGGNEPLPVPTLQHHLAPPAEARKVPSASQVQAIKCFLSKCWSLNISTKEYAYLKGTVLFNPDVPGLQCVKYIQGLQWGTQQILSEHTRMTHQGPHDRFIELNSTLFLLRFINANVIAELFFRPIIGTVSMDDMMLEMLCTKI
SF1 mutant ctr – counter-screen for DAX1 inhibitors: nonselective inhibitors with SF-1 AF2 mutant; AID 652136; 2,400 compounds, 78% hits; inhibition, % at 6.8 µM; shares compounds with DAX1 inh-1; HEK293 StAR-luciferase, luminescence;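 active means inhibition above the mean of all tested compounds plus 3 SD, cut at about 3% in these data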;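 further: 0% = DAX-1 transfected cells with DMSO and 100% = cells without DAX-1 with DMSO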
LXR ag – counter-screen for hcDAF-12 agonists: agonists of human LXR-beta | shares compounds with hcDAF-12 act | HEK293 Gal4-LXR tk-luc reporter, luminescence, 24 h; normalized: DMSO 0%, positive control 100% | activation, % at 6.8 µM | 3,400 tested, under 10 active;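 active means mean percent activation of the reporter above a cutoff set as the average over tested compounds plus their standard deviation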
hcDAF12 conf – confirmation of H. contortus DAF-12 agonists. shares compounds with hcDAF-12 act. HEK293 hcDAF-12 lit1-tk-luc reporter, luminescence; % of Δ7-dafachronic acid response. activation, % at 6.8 µM. 3,400 compounds, 61% hits;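 active means mean activation across triplicate tests above the threshold derived from the earlier primary screen, cut at about 5.5% in these data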;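 further: 0% = DMSO only wells and 100% = 3 µM Δ7-dafachronic acid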
hgDAF12 conf – hgDAF-12 agonism, confirmation assay; AID 743050; activation, % at 6.8 µM; shares compounds with hgDAF12 agonist; 3,300 compounds, 80% hits; HEK293 GAL4-hgDAF12 luciferase reporter, agonist mode; percent of butyrate response;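 active means mean activation over triplicate wells above the hit cutoff derived from the earlier primary screen, cut at about 11% in these data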;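 further: 0% = DMSO low control and 100% = 2 mM sodium butyrate high control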
LXR ag 2 – counter-screen for DAF-12 agonists: agonists of human LXR-beta; shares compounds with hgDAF12 agonist; HEK293 Gal4-LXR luciferase reporter, 24 h; activation, % at 6.8 µM; 3,300 tested, under 10 active; AID 743051;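 active means mean activation of the triplicate above a set limit carried over from the primary screen, none filed active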
An asterisk follows results filed as active; . = not tested or not shown. This is a sample that favours compounds with a hit; in the whole collection about 4.1% have one here.

SMILES	hcDAF-12 act	DAX1 inh-1	ssDAF-12 act	hgDAF12 agonist	DAX1 inh-2	LXR ag	hcDAF12 conf	hgDAF12 conf	LXR ag 2	others
CCc1cc2c(N3CCN(C)CC3)ncnc2s1	-0.5	0.2	-1.1	-2.1	0.1	.	.	.	.
COc1ccc(-c2cc(=NCCC(=O)O)c3cc(C)ccc3o2)cc1	6.5*	7.0*	-0.7	23.5*	1.9	.	.	10.5*	0.5	DAX1 conf=12.6*;SF1 mutant ctr=8.8*
COc1ccc2c(c1OC)C(=O)OC2C1c2cc3c(cc2CCN1C)OCO3 (stereo not drawn)	0.3	0.2	-1.6	7.4	1.2	.	.	.	.
Clc1ccc2sc(C3CCNCC3)nc2c1	1.8	0.8	-0.3	15.6*	1.7	.	.	8.0	0.4
Cc1ccc(OCCOc2cccc(C=C3C(=O)NC(=O)NC3=O)c2)cc1	6.6*	2.8	1.1*	12.4*	-3.4	1.2	7.3*	.	.
C[C@]12CC[C@@H](O)CC1=CCC1C2CC[C@@]2(C)C1C[C@@H](F)[C@@H]2O (stereo partly drawn)	-0.1	2.6	0.0	-3.5	1.1	.	.	.	.
Cc1ccc(-c2nc3ccc(Cl)cc3n2OC(=O)N(C)C)cc1	5.3	2.3	0.1	13.9*	1.2	.	.	11.9*	0.8
CC1CCCN(CC(=O)c2ccc(Cl)c(Cl)c2)C1 (stereo not drawn)	-1.1	2.0	-0.7	2.4	0.7	.	.	.	.
NC(Cc1nc2ccccc2[nH]1)c1ccc(Cl)cc1 (stereo not drawn)	4.8	2.8	0.8	13.8*	2.9	.	.	14.9*	0.4
Cc1cc(N=Nc2ccccc2C)ccc1N	3.8	2.0	0.4	15.5*	6.0*	.	.	13.2*	0.6
COc1ccc(C)cc1NC(=O)N1CCC2(CC1)OCCO2	-0.2	-0.3	-1.3	-1.9	0.1	.	.	.	.
CC1CC(C)CN(C(=O)COC(=O)c2cn(C)c3ccccc23)C1 (stereo not drawn)	-0.3	0.3	-1.1	0.3	-1.2	.	.	.	.
C=CCCC(NC(=O)OCc1ccccc1)P(=O)(Oc1ccccc1)Oc1ccccc1 (stereo not drawn)	-0.7	.	-1.0	3.6	.	.	.	.	.
CC1CCN(CC(=O)c2ccc3c(c2)OCCO3)CC1	8.9*	8.0*	0.2	16.8*	3.1	1.6	8.3*	16.1*	0.9	DAX1 conf=14.3*;SF1 mutant ctr=8.6*
CC1CC(OP(O)(=S)c2ccc(N(C)C)cc2NC(=O)c2cccs2)CC(C)(C)C1 (stereo not drawn)	8.8*	1.8	0.1	10.8*	1.6	0.1	3.8	.	.
Cc1ccc(-c2nc(N3CCOCC3)s[n+]2-c2ccccc2)cc1	12.1*	4.0*	1.5*	15.4*	1.4	0.6	5.4	8.2	0.6
CC12CC[C@H]3[C@@H](CCC4(O)C[C@H](O)CCC34/C=N/NC(=O)c3ccccc3O)C1(O)CCC2C1=CC(=O)OC1 (stereo partly drawn)	16.6*	1.3	0.8	-3.4	1.0	-0.1	6.8*	.	.
CC(=NCCc1ccccc1)c1c(O)n(C)c(=O)n(C)c1=O	-0.7	-0.3	-0.6	-2.4	3.9	.	.	.	.
CC(C)[C@H](NC(=O)N1C[C@H]2C[C@@H](C1)c1cccc(=O)n1C2)C(=O)Nc1ccccc1F	-1.9	-0.4	-1.3	-1.3	0.6	.	.	.	.
COc1ccccc1CCNCc1cc2c(cc1[N+](=O)[O-])OCO2	8.4*	0.1	0.9*	1.3	0.7	-0.3	-1.0	.	.
O=C1NC(=O)[C@]2(Cc3ccccc3N3CCN(c4ccccc4)CC32)C(=O)N1c1ccccc1 (stereo partly drawn)	7.6*	0.7	1.8*	8.4	1.2	-0.1	0.3	.	.
Cc1[nH]c2ccccc2c1CN1CCCCC1	0.3	-1.6	-0.8	-2.2	0.6	.	.	.	.
CCC12C=CCN3CCC4(c5cc(Br)c(OC)cc5N(C)C4C(O)(C(=O)OC)C1OC(C)=O)C32 (stereo not drawn)	1.1	-0.4	-0.8	-1.5	-0.2	.	.	.	.
O=P(Oc1ccccc1)(Oc1ccccc1)N1CCOCC1	-0.4	0.1	-1.2	-2.6	-1.1	.	.	.	.
CCOP(=O)(OCC)c1cc(CC)ccc1O	0.5	0.2	0.0	-0.6	-0.1	.	.	.	.
SMILES	hcDAF-12 act	DAX1 inh-1	ssDAF-12 act	hgDAF12 agonist	DAX1 inh-2	LXR ag	hcDAF12 conf	hgDAF12 conf	LXR ag 2	others
Cn1c(O)c(/C=C2\C=Nc3ccccc32)c(=O)n(C)c1=O	7.7*	0.0	0.3	-0.2	0.1	-0.1	4.6	.	.
COc1cc(/C=C2/C(=O)NC(=O)N(c3ccccc3)C2=O)ccc1O	7.0*	-0.3	-0.1	2.0	2.2	-0.1	0.8	.	.
Nc1cc(C(=O)Nc2ccccc2F)ccc1N1CC2CC(C1)c1cccc(=O)n1C2 (stereo not drawn)	7.0*	1.1	-0.6	3.2	0.4	-0.5	0.5	.	.
CC(=Nc1ccccc1N)c1c(O)n(C)c(=O)n(C)c1=O	6.6*	0.4	0.7	8.1	4.5*	-0.1	1.2	.	.
Nc1ccccc1C(=O)OCCc1ccccc1	10.8*	5.6*	0.3	23.5*	1.4	1.8	9.7*	14.6*	1.1	DAX1 conf=12.8*;SF1 mutant ctr=4.1*
COc1ccc(-n2nc(C(=O)NCC(=O)N3CCC4(CC3)OCCO4)c3ccccc3c2=O)cc1Cl	6.6*	1.0	0.5	13.7*	3.3	0.2	4.2	11.6*	0.3
Cc1cc(/C=C2\C(=O)NC(=O)N(c3ccc(Br)cc3)C2=O)c(C)n1C	7.1*	-0.5	-0.7	-0.8	-0.3	-0.5	-1.1	.	.
COc1ccccc1/C=N/N=C(/N)N[N+](=O)[O-]	-0.5	-0.3	-1.6	15.8*	-0.2	.	.	0.6	0.0
CCCCn1c(O)c(C(CC)=NCCc2ccccc2)c(=O)[nH]c1=O	0.2	-0.4	-0.9	-2.6	0.5	.	.	.	.
COC(=O)C1C2c3ccccc3C(c3ccccc32)C1(C)C(=O)OC (stereo not drawn)	-1.2	-0.9	-0.9	1.7	-1.1	.	.	.	.
